77 molecules from the supplement of paper PMC6135742 can be followed below.

Each structure is given as a SMILES string. “And” between values parts separate entries of the source, which are not always exact repeats. Equal entries are not always repeated. Structures can show the parent of a compound that is named as a salt. ± gives the standard deviation of the averaged measurements. The full ranking holds about 2,600 compounds; the median of “total cell number (DAPI+ nuclei) relative to DMSO vehicle control” is about -1.4, and the lowest 2% start at about -23. This excerpt belongs to a sample that is enriched for the lowest values.

In this assay the test system is jimpy (Plp1 jimpy) mouse iPSC-derived oligodendrocyte progenitor cells. Nature of the assay: total cell number (DAPI+ nuclei) relative to DMSO vehicle control (SDs above negative control mean); higher = more surviving cells. The conditions noted are these: 10 µM; 3 days.
`NCC(O)c1ccc(O)c(O)c1` (racemic) [(±)-Norepinephrine (+)bitartrate] registered a total cell number of 0.169.

Molecule `COc1cccc(C(=O)NCCN2CCN(c3ccc(Cl)cc3)CC2)c1` registered a total cell number of -2.1. In the case of `Cc1nc(Nc2ncc(C(=O)Nc3c(C)cccc3Cl)s2)cc(N2CCN(CCO)CC2)n1` [Dasatinib], the total cell number is -22.6. `CNC(=O)c1ccc2cc([C@@]3(O)CCn4cncc43)ccc2c1` [TAK-700 (Orteronel)]: the total cell number was 0.9. Turning to `CC1(C)S[C@@H]2[C@H](NC(=O)C(C(=O)O)c3ccccc3)C(=O)N2[C@H]1C(=O)O` (some centres not stated) [Carbenicillin disodium], the total cell number amounted to 0.323. For `Cc1nc(N)sc1-c1ccnc(Nc2ccc(N3CCOCC3)cc2)n1` the value was -22.6; for `N#CCNC(=O)c1ccc(-c2ccnc(Nc3ccc(N4CCOCC4)cc3)n2)cc1`, -12.5.

`O=C(Nc1ccc(-c2ccnc(Nc3ccc(N4CCOCC4)cc3)n2)cc1)C1CCCN1` (configuration not stated) gave a total cell number of -12.4.

In the case of `CC(C)OC(=O)C(C(=O)OC(C)C)=C1SC=CS1` [Malotilate], the total cell number amounted to 7.42.

Molecule `COc1ccc(C2(CNC(=O)c3ccc(NC(=O)c4ccco4)cc3)CCOCC2)cc1` displayed a total cell number of -6.22.

The molecule `CCc1cccc(CC)c1NC(=O)N1Cc2[nH]nc(NC(=O)c3ccc(N4CCN(C)CC4)cc3)c2C1` came in with a total cell number of -17.5.

As to `CO[C@@H](C(=O)N1Cc2[nH]nc(NC(=O)c3ccc(N4CCN(C)CC4)cc3)c2C1)c1ccccc1`, the total cell number is -24.2. For `Cc1cc2c(F)c(Oc3ncnn4cc(OC[C@@H](C)OC(=O)[C@H](C)N)c(C)c34)ccc2[nH]1` the value was -4.11. For `COc1cc2c(Oc3ccc4[nH]c(C)cc4c3F)ncnc2cc1OCCCN1CCCC1` [Cediranib (AZD2171)] the value was -26.9. For `Cc1cc2c(F)c(Oc3ncnn4cc(OC[C@@H](C)O)c(C)c34)ccc2[nH]1` the value was -1.9.

`CN(C)C(=O)[C@H](O)[C@H](Cc1ccccc1)NC(=O)c1cc2cc(Cl)ccc2[nH]1` displayed a total cell number of 0.79 ± 0.2. In the case of `CCCC(CCC)C(=O)O[C@H]1C[C@H]2CC[C@@H](C1)[N+]2(C)C` [Anisotropine methyl bromide] it was 12.1; in that of `CS(=O)(=O)N1CCN(Cc2cc3nc(-c4cccc5[nH]ncc45)nc(N4CCOCC4)c3s2)CC1`, -23.7. For `COc1ccc(-c2nc(N3CCOCC3)c3sc(CN(C)c4ncc(C(=O)NO)cn4)cc3n2)cn1` the value was -10.4; for `Cc1c(CN2CCN(C(=O)[C@H](C)O)CC2)sc2c(N3CCOCC3)nc(-c3cnc(N)nc3)nc12`, -11.4. For the molecule `O=c1cc(-c2ccccc2)oc2cc(O)c(O)c(O)c12` [Baicalein], the total cell number is -6.52.

`CCCCOc1ccc(C(=O)Nc2ccc(F)cc2F)cc1` had a total cell number of 1.72.

`CCCCCCCCCCCC1=C(O)C(=O)C=C(O)C1=O` [Embelin] registered a total cell number of 1. For `COc1cc(Nc2ncc3c(n2)-c2ccc(Cl)cc2C(c2c(F)cccc2OC)=NC3)ccc1C(=O)O` [Alisertib (MLN8237)] the value was -12.8; for `NCC(=O)Nc1ccc(-n2nc(C(F)(F)F)cc2-c2ccc3c(ccc4ccccc43)c2)cc1`, -26.5. `Cc1ccc(-c2cc(C(F)(F)F)nn2-c2ccc(S(N)(=O)=O)cc2)cc1` [Celecoxib] came in with a total cell number of 0.578 ± 0.53.

Molecule `NS(=O)(=O)c1ccc(-n2nc(C(F)(F)F)cc2-c2ccc(Cl)cc2)cc1` returned a total cell number of 0.298. For `CCCCc1nc2cc(/C=C/C(=O)NO)ccc2n1CCN(CC)CC` [Pracinostat (SB939)] the value was -12.2; for `Cc1[nH]c(/C=C2\C(=O)Nc3ccccc32)c(C)c1CCC(=O)O` [TSU-68 (SU6668, Orantinib)], -0.233; for `CCN(CC)CCNC(=O)c1c(C)[nH]c(/C=C2\C(=O)Nc3ccc(F)cc32)c1C` [Sunitinib Malate], -26.5. In the case of `CCN(CC)CCNC(=O)c1cc(S(C)(=O)=O)ccc1OC` [Tiapride hydrochloride] it was -1.15; in that of `CCN(CC)CCNC(=O)c1c(C)[nH]c(/C=C2\C(=O)Nc3ccc(F)cc32)c1C` [Sunitinib malate], -11.2.

Consider `C[N+](C)(C)CC(O)CC(=O)[O-]` (racemic) [DL-Carnitine HCl], for which the total cell number came to 2.24.

`CC(=O)C(C)=O` [2,3-Butanedione]: the total cell number is -1.17.

As for `CC[C@H]1OC(=O)C[C@@H](O)[C@H](C)[C@@H](O[C@@H]2O[C@H](C)[C@@H](O)[C@H](N(C)C)[C@H]2O)[C@@H](CCN2C[C@H](C)C[C@H](C)C2)C[C@@H](C)C(=O)/C=C/C(C)=C/[C@@H]1CO[C@@H]1O[C@H](C)[C@@H](O)[C@@H](OC)[C@H]1OC` [Tilmicosin], the total cell number is -3.95. As for `Cc1cc(C)c(/C=C2\C(=O)Nc3ccccc32)[nH]1` [Semaxanib (SU5416)], the total cell number is -1.49. In the case of `Cc1cc(C)c(/C=C2\C(=O)Nc3ccccc32)[nH]1` it was -3.96.

For the molecule `COC1=CC(c2cc3ccccc3[nH]2)=N/C1=C\c1[nH]c(C)cc1C` [Obatoclax Mesylate (GX15-070)], the total cell number is -27.6. Regarding `C[C@H](NC(=O)Cc1cc(F)cc(F)c1)C(=O)N[C@@H]1C(=O)N(C)c2ccccc2-c2ccccc21`, the total cell number was -6.63. `NS(=O)(=O)c1nn2cc(-c3ccccc3)nc2s1` yielded a total cell number of -5.78. In the case of `CCCCCCCC/C=C\CCCCCCCC(=O)NCc1ccc(O)c(OC)c1` [Olvanil] it was -4.4; in that of `Cc1cc(Nc2cc(N3CCN(C)CC3)nc(Sc3ccc(NC(=O)C4CC4)cc3)n2)n[nH]1` [VX-680 (Tozasertib, MK-0457)], -24; in that of `Cc1cc(Nc2cc(N3CCN(C)CC3)nc(/C=C/c3ccccc3)n2)n[nH]1`, -26.3.

On to `C[C@@H](N)[C@H]1CC[C@H](C(=O)Nc2ccncc2)CC1`, for which the total cell number is -1.42 and -2.14.

In turn, `O=C(Nc1ccc2[nH]ncc2c1)C1CCC1` [Rhodblock 6] returned a total cell number of -2.58.

Take `Fc1ccc(C(OCCCc2cnc[nH]2)c2ccc(F)cc2)cc1`: the total cell number was -1.91. On to `CC(C)NCC(O)c1ccc(NS(C)(=O)=O)cc1` (racemic) [(±)-Sotalol hydrochloride], for which the total cell number was -1.64. `COCCNC(=O)COc1ccc(OCCNC[C@H](O)COc2ccccc2)cc1` [ZD 7114 hydrochloride] showed a total cell number of -0.987. In the case of `CCCC(=O)O[C@]1(C(=O)COC(C)=O)CC[C@H]2[C@@H]3C[C@H](F)C4=CC(=O)C=C[C@]4(C)[C@@]3(F)[C@@H](O)C[C@@]21C` [Difluprednate] it was 4.34. For `COc1cc(N2CCN(C)CC2)ccc1Nc1nccc(-c2cn(C)c3cnccc23)n1` the value was -15.9; for `O=C(O)Cc1ccc(O)c(O)c1` [3,4-Dihydroxyphenylacetic acid], -1.97; for `Nc1nc(Cl)nc2c1ncn2[C@@H]1O[C@H](CO)[C@@H](O)[C@H]1O` [2-Chloroadenosine], -3.18. Consider `Nc1nc(Cl)nc2c1ncn2[C@@H]1O[C@H](CO)[C@@H](O)[C@@H]1F` [Clofarabine], for which the total cell number was -21.2. Molecule `Nc1nc(Cl)nc2c1ncn2[C@H]1C[C@H](O)[C@@H](CO)O1` [Cladribine] showed a total cell number of -22.8. `c1cnc2cc3c(cc2n1)[C@@H]1CNC[C@H]3C1` [Varenicline Tartrate] showed a total cell number of 1.55. In the case of `c1cnc2cc3c(cc2n1)[C@@H]1CNC[C@H]3C1` [Varenicline tartrate] it was -2.7; in that of `O=C(O)C1(C(=O)O)CCC1.[NH2-].[NH2-].[Pt+2]` [Carboplatin], -4.56 ± 1.4. For the molecule `CSc1nc(N)c2ncn([C@@H]3O[C@H](COP(=O)(O)OP(=O)(O)OP(=O)(O)O)[C@H](O)C3O)c2n1` (some centres not stated) [2-Methylthioadenosine triphosphate tetrasodium], the total cell number is 1.81. Turning to `Nc1ncnc2c1c(-c1ccc(Oc3ccccc3)cc1)cn2C1CCCC1`, the total cell number is -5.56. For `C=CC(=O)N1CCC[C@@H](n2nc(-c3ccc(Oc4ccccc4)cc3)c3c(N)ncnc32)C1` the value was -8.95; for `Nc1ncnc2c1c(-c1cccc(OCc3ccccc3)c1)cn2C1CC(CN2CCCC2)C1` (configuration not stated), -25.8.

As for `O=C(Nc1ccccc1C(=O)NC1CCCCNC1=O)c1cc2ccccc2s1` (configuration not stated), the total cell number was -0.315. For `COC(=O)N[C@H](C(=O)N1CCC[C@H]1c1ncc(-c2ccc(-c3ccc(-c4cnc([C@@H]5CCCN5C(=O)[C@@H](NC(=O)OC)C(C)C)[nH]4)cc3)cc2)[nH]1)C(C)C` the value was -5.73; for `COc1cccc2c1[C@@H]1CN(CCCCn3c(=O)[nH]c4c(sc5ncc(-c6ccccc6)nc54)c3=O)C[C@@H]1CO2` [Fiduxosin hydrochloride], -6.17; for `Cc1nc(C(=O)NCC(=O)O)c(O)c2ccc(Oc3ccccc3)cc12`, 3.22. In turn, `C[C@@H](Oc1cc(-n2cnc3ccc(CN4CCN(C)CC4)cc32)sc1C(N)=O)c1ccccc1C(F)(F)F` came in with a total cell number of -14.7. In the case of `CC(C)c1cc(C(=O)N2Cc3ccc(CN4CCN(C)CC4)cc3C2)c(O)cc1O` it was -25.7. In the case of `Nc1ncnc2c1ncn2[C@@H]1O[C@H](COP(=O)(O)OP(=O)(O)OP(=O)(O)OP(=O)(O)OC[C@@H]2O[C@H](n3cnc4c(N)ncnc43)C(O)[C@@H]2O)[C@H](O)C1O` (some centres not stated) [P1,P4-Di(adenosine-5')tetraphosphate triammonium], the total cell number is -0.947. For `Nc1c(S(=O)(=O)O)cc(Nc2ccc(Nc3nc(Cl)nc(Nc4cccc(S(=O)(=O)O)c4)n3)c(S(=O)(=O)O)c2)c2c1C(=O)c1ccccc1C2=O` [Reactive Blue 2] the value was -0.98; for `C[C@@H]1O[C@@H](O[C@H]2[C@H](Oc3cc(O)c(C(=O)CCc4ccc(O)cc4)c(O)c3)O[C@H](CO)[C@@H](O)[C@@H]2O)[C@H](O)[C@H](O)[C@H]1O` [Naringin Dihydrochalcone], -0.984.

Consider `Cc1nc2c([nH]1)c(=O)n(C)c(=O)n2Cc1ccco1` [Furafylline], for which the total cell number is -0.322.

As to `O=C(NCCCNc1nc(Nc2cccc(NC(=O)N3CCCC3)c2)ncc1I)c1cccs1`, the total cell number was -23.5.

`Cc1cnc(Nc2ccc(OCCN3CCCC3)cc2)nc1Nc1cccc(S(=O)(=O)NC(C)(C)C)c1` returned a total cell number of -12.3.

For the molecule `C=CC(=O)Nc1cccc(Nc2nc(Nc3ccc(OCCOC)cc3)ncc2F)c1`, the total cell number was -15.3. For `O=C(Nc1cccc(Nc2ncc(Br)c(NCCc3cnc[nH]3)n2)c1)N1CCCC1` the value was -24.3; for `NC[C@@H]1O[C@H](c2ccccc2)Cc2c1ccc(O)c2O`, -2.54. `CCCCCCCCCCCCc1ccc(S(=O)(=O)Nc2nncs2)cc1`: the total cell number stood at 1.21.
